# NS1 inh – influenza NS1 inhibition | Potency, µM (titrated, usually from 46.1 µM), inactives show top-dose activity, positive = more growth | 0.4% of 270,000 active | AID 2326; calls by dose curve; further: actives are rising curves; nearly all actives have a fitted effect of over 50% in size
#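 OD600 was taken as the measure of yeast growth restored by compound in an NS1-expressing S. cerevisiae strain. Cells had been washed out of glucose medium and diluted 1:100 into galactose -URA medium, pH 6.0.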
# HCV inhibitor – blocks hepatitis C virus; Huh7.5.1 HCVcc-Cre infection, luciferase reporter, 44 h; Potency, µM (highest dose often 41.8 µM), inactives show at the highest dose activity change, negative = inhibition, most hits filed as inhibitors; 3.4% of 340,000 active; further: on the % scale 0 is the no-effect control and ±100 the full control effect
#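 Whole-lifecycle infectious HCVcc-Cre system; cells 1,000/well, compound then virus (~0.5 moi) added 4 h after plating, 44 h culture. Luciferase read 15 sec following 15 min substrate incubation, room temp.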
# VACV mCherry inh – vaccinia inhibition (mCherry reporter). Vaccinia virus mCherry reporter infection, fluorescence. Potency, µM (highest dose often 36.5 µM), inactives show at the highest dose activity change, negative = inhibition, actives largely listed as inhibitors. AID 720579. 0.63% of 310,000 active; calls by dose curve; tested in A549 cells; further: on the % scale 0 is the no-effect control and ±100 the full control effect; nearly all actives have a fitted effect of over 35% in size
# Pf growth 96h – inhibits malaria parasite growth, 96 h. Potency, µM (highest dose often 28.7 µM), without a hit: top-dose activity change, negative = inhibition, actives largely listed as inhibitors. AID 504834. P. falciparum luciferase reporter growth, 96 h. 6.9% of 320,000 active; further: on the % scale 0 is the no-effect control and ±100 the full control effect
#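 Parasite growth measured via integrated firefly luciferase reporter in P. falciparum. Infected erythrocytes at 2% hematocrit, 0.05% parasitemia final were treated 96 hours at 37 C under 5% CO2, and luminescence was read.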
# Pf growth 48h – inhibits P. falciparum growth in the first generation, 48 h | P. falciparum luciferase growth in erythrocytes, 48 h | Potency, µM (highest dose often 28.7 µM), for the others: at the top dose activity change, negative = inhibition, most hits filed as inhibitors | 5.9% of 310,000 active; further: on the % scale 0 is the no-effect control and ±100 the full control effect
#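 Cell-based growth assay: transgenic P. falciparum expressing firefly luciferase, cultured in red cells within RPMI 1640 containing 0.5% w/v Albumax, 24 mM bicarbonate and gentamycin. A drop in luciferase activity indicates inhibition.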
# Vaccinia Venus – inhibitors of vaccinia virus (Venus reporter); Vaccinia virus Venus reporter expression, fluorescence; Potency, µM (series often up to 36.5 µM), inactives show top-dose activity change, negative = inhibition, actives largely listed as inhibitors; 0.46% of 330,000 active; calls by dose curve; tested in A549 cells; further: on the % scale 0 is the no-effect control and ±100 the full control effect; nearly all actives have a fitted effect of over 30% in size
# * hit, by the source's call; i = inactive; u = inconclusive; x = not tested or not shown; [ ] = remark or other dose. Shown are actives, neighbours in structure and some others; about 11% of the full set was active somewhere. Unless noted, the call rests on the fitted dose curve; in most records, active means well fitted inhibition curve with a large enough effect; inconclusive means small, poorly fitted or top-dose-only effect, or another doubt; inactive means no such curve, though single readings can be large or run the other way. Potency means the concentration at half of the fitted maximal effect.
SMILES,NS1 inh,HCV inhibitor,VACV mCherry inh,Pf growth 96h,Pf growth 48h,Vaccinia Venus
c1cc(-c2cccs2)nc(-c2cccs2)c1,-7%,15%,-2%,13%,24%,5%
CN1C2CCC1CC(OC(c1ccc(F)cc1)c1ccc(F)cc1)C2 (stereo unspecified),x,x,-14%,x,x,-21%
O=c1c(Cl)c(Cl)cnn1-c1ccccc1,-11%,4µM*,x,u,-18%,x
COc1ccc(S(=O)(=O)N2CCN(C(=O)c3c(C)nn(-c4ccccc4)c3C)CC2)cc1,x,-2%,10%,8.3µM*,10µM*,-11%
O=C(Cc1coc2cc(O)ccc12)N1CCN(S(=O)(=O)c2ccc(Br)cc2)CC1,x,11µM*,x,x,x,x
COc1ccc(NC(=O)Cn2c(=O)n(-c3ccc(OC)cc3OC)c(=O)c3c(C)c(C)sc32)cc1,8%,2%,-26%,12µM*,u,-18%
Cc1noc(C)c1C(=O)Nc1ccc2c(c1)CCC2,-9%,x,-19%,15µM*,24%,-6%
CCN(CC)CCCNc1nc2cc(OC)c(OC)cc2c2nc(-c3cccnc3)nn12,-5%,u,x,x,4.1µM*,x
Cn1ccc(NC(=O)Nc2ccc(Cl)cc2Cl)n1,-9%,-16%,-10%,u,84%,-27%
CCOc1ccccc1OCCCC(=O)Nc1cccc(S(=O)(=O)N2CCOCC2)c1,x,u,x,u,13µM*,x
CNC(=O)N(O)C1N(C)C(=O)N(Cc2ccccc2)C1(C)C (stereo unspecified),6%,9%,x,x,3%,x
Cc1cccc(C#Cc2ccccc2)n1,-8%,1.1µM*,-6%,154%,102%,-16%
Cc1cc(C)c(S(=O)(=O)N2CCCCCC2)cc1Br,-36%,2%,-7%,13%,-28%,-3%
CC1CCCCN1C(=O)CSc1nnc(-c2ccco2)o1 (stereo unspecified),0%,-2%,1%,5.2µM*,123%,2%
O=C(CN1CCN(c2ccc(O)cc2)CC1)NC(c1ccccc1)c1ccccc1,u,-1%,x,u,u,x
O=C(NC1CCCC1)c1ccc([N+](=O)[O-])s1,x,u,-24%,10µM*,1%,-16%
O=C1/C(=C/c2ccc(F)cc2)CCC1C1CCCC1 (stereo unspecified),-3%,14%,-14%,u,86%,-2%
CC(C)(C)OC(=O)C[C@@H]1C/C=C\C[C@H](CC(=O)N[C@H](CO)Cc2ccccc2)C(=O)N[C@H](Cc2ccccc2)COC1=O,x,7%,-11%,x,x,-24%
CSc1nc2n(n1)C(C)C1=C(CCCC1=O)N2 (stereo unspecified),x,0%,0%,2.9µM*,3%,-7%
COc1ccc(-c2cc(C(=O)NCC3CCCO3)c3ccccc3n2)cc1 (stereo unspecified),x,-1%,x,19%,50%,x
COc1ccc(OCc2nnc(SCC(=O)Nc3cccc(Cl)c3)o2)cc1,-1%,5%,-21%,-3%,16%,-1%
CCCCNC(=O)CC1N=C2c3ccccc3N=C(SCC(=O)Nc3cccc(OC)c3)N2C1=O (stereo unspecified),-49%,-21%,-10%,u,u,-13%
O=C1CSC(c2cn(-c3ccccc3)nc2-c2cc3ccccc3oc2=O)N1Cc1ccco1 (stereo unspecified),13%,u,x,u,10µM*,x
COCCN(C(=O)COC(=O)Cc1c(C)nc2ccccc2c1C)c1c(N)n(CC(C)C)c(=O)[nH]c1=O,x,9%,x,x,x,x
CCOc1ccc(-c2nc(N)ncc2-c2ccc(Cl)cc2)c(O)c1,15%,u,x,u,10µM*,x
SMILES,NS1 inh,HCV inhibitor,VACV mCherry inh,Pf growth 96h,Pf growth 48h,Vaccinia Venus
CS(=O)(=O)c1ccccc1C(=O)Nc1ccc(-c2nc3ccccc3[nH]2)cc1,-14%,-6%,x,85%,85%,x
COc1cccc(OC)c1OCC(C)CNCC1CCCO1 (stereo unspecified),-3%,1µM*,u,u,6%,u
Cc1cnc(C(=O)OCC(=O)c2cccc3ccccc23)cn1,x,22%,-12%,-1%,10%,-7%
CCOc1cc(S(=O)(=O)N2CCN(CC)CC2)ccc1Cl,-7%,7%,x,u,9%,-5%
COc1ccc(C(C)=O)cc1CN1CC=C(c2ccccc2)CC1,1%,4%,u,u,-20%,7%
Cc1ccc(Cn2ncc(Cl)c(Cl)c2=O)cc1,-28%,11µM*,-22%,u,-2%,u
O=C(COC(=O)c1ccc(O)cc1O)NC1CCS(=O)(=O)C1 (stereo unspecified),-3%,14%,-3%,-23%,-5%,-3%
Cc1cc(OCC(=O)N2C[C@H]3C[C@@H](C2)c2cccc(=O)n2C3)c2c(C)c(C)c(=O)oc2c1,2%,-2%,-3%,-11%,1%,1%
CCCN1C(=O)c2cccc3c(N4CCCCC4)ccc(c23)C1=O,3%,-5%,-5%,13µM*,-1%,11%
O=C(Nc1cc(Br)ccc1O)c1cc(-c2ccccc2)on1,5%,-1%,x,u,2.1µM*,x
Cc1ccc2[nH]c(=O)c(CN(CCCN3CCOCC3)C(=O)Nc3cccc(Cl)c3)cc2c1,-11%,6%,-6%,1%,8.3µM*,-16%
COc1ccc2c(C)c(CC(=O)N3C[C@H]4C[C@@H](C3)c3cccc(=O)n3C4)c(=O)oc2c1C,-7%,2%,-1%,u,-1%,-1%
Cc1cccc(C)c1NC(=O)CNC(=O)c1ccc2nc[nH]c2c1,x,13%,i,2%,5%,-6%
Cn1cnc(S(=O)(=O)NCc2cccs2)c1,9%,6%,x,0%,15%,-18%
CC(C)NC(=S)N/N=C/c1cccs1,14%,-4%,-25%,3.3µM*,x,-15%
CC(C)C(NS(=O)(=O)c1c(Cl)cccc1Cl)C(=O)OCC(=O)c1c[nH]c2ccccc12 (stereo unspecified),-30%,u,u,4.7µM*,4.1µM*,u
O=C1C(=O)c2ccccc2C([O-])=C1[n+]1ccccc1,2%,6%,x,7.4µM*,3.7µM*,x
CCOc1ccccc1C(=O)NC1CCN(CC(=O)Nc2cc(OC)ccc2OC)CC1,-6%,11µM*,x,0%,u,x
O=C(Cc1ccc2ccccc2c1)Nc1ccccc1Br,6%,22%,-10%,3.3µM*,u,-5%
C=CCSC1=N/C(=C\c2ccc3c(c2)OCO3)C(=O)S1,-9%,-12%,x,0.41µM*,-2%,-4%
Cc1ccc(O)c(NC(=O)c2cc(-c3ccccc3)on2)c1,21%,-27%,-26%,0%,u,-24%
COc1cccc(CNCCc2c[nH]c3ccccc23)c1OCc1ccccc1,2%,10µM*,-30%,34%,u,u
CC1(C)C=Cc2c(c3c(c4c(=O)c(-c5ccc(O)cc5)coc24)OC(C)(C)CC3)O1,5%,-60%,-29%,9.3µM*,u,-25%
CC1(C)Cc2c(c(N3CCCC3)nc3sc(C(=O)Nc4ccccc4)c(N)c23)CO1,23%,-16%,x,13µM*,15µM*,x
COC(=O)Nc1nc2c(C)cccc2s1,-18%,7%,x,x,66%,x
CCOC(=O)c1cnc2c(OC)cccc2c1N1CCN(c2ccccn2)CC1,-6%,u,-17%,44%,13%,-21%
CCN(CCC#N)c1ccc(/C=N/Nc2nc(C)cc(=O)[nH]2)c(C)c1,12%,u,-4%,u,0%,-18%

# Source: PubChem BioAssay (National Center for Advancing Translational Sciences (NCATS))
